# From the supplement of paper PMC9588786
# ± gives the standard deviation of the averaged measurements.
# System: HT-1080
# Experiment: relative cell viability with RSL3 co-treatment (fraction of control); higher = stronger protection from RSL3-induced ferroptosis (higher viability)
# Conditions: 10 µM
# 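Note: viability read as CCK-8 absorbance at 450 nm in cells co-exposed to the GPX4 inhibitor RSL3, relative to a 0.01% DMSO vehicle control.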
row,Compound,relative cell viability
1,O=c1c(-c2ccc(O)cc2)coc2cc(O)cc(O)c12 [Genistein],0.76 ± 0.07
2,CN1CCC(CNc2ccc3ncc(-c4cccc(OC(F)(F)F)c4)n3n2)CC1 [SGI-1776 free base],0.507 ± 0.16
3,O=C(O)c1ccc(-c2c[nH]c3ncc(-c4ccccc4)cc23)cc1C1CCCC1,0.81 ± 0.017
4,C[C@@H](N)[C@H]1CC[C@H](C(=O)Nc2ccncc2)CC1,0.843 ± 0.032
5,CC[C@@H]1C(=O)N(C)c2cnc(Nc3ccc(C(=O)N[C@H]4CC[C@H](N5CCN(CC6CC6)CC5)CC4)cc3OC)nc2N1C(C)C [Volasertib (BI 6727)],0.397 ± 0.15
6,Cc1cc(Nc2cc(CN3CCOCC3)c3nc(C)c(Cc4ccc(Cl)cc4F)n3n2)n[nH]1,0.383 ± 0.095
7,C=CC(=O)Nc1cccc(Oc2nc(Nc3ccc(N4CCN(C)CC4)cc3OC)ncc2Cl)c1,0.927 ± 0.04
8,COc1cc2ncnc(Nc3ccc(O)c(Br)c3)c2cc1OC,0.8167 ± 0.0058
9,NC(=O)c1ncn([C@@H]2O[C@H](CO)[C@@H](O)[C@H]2O)c1N [AICAR (Acadesine)],1.03 ± 0.011
10,COc1ccc(S(=O)(=O)N(C(C)=O)c2ccccc2/C=C/c2cc[n+]([O-])cc2)cc1,0.633 ± 0.015
11,Cn1cc(-c2ccc3ncc(Cc4ccc5ncccc5c4)n3n2)cn1,0.727 ± 0.11
12,CCCCCCCCCCCCCCCCCCOP(=O)([O-])OC1CC[N+](C)(C)CC1 [Perifosine (KRX-0401)],0.463 ± 0.18
13,CC(C)(C)c1ccc(S(=O)(=O)/C=C/C#N)cc1,0.707 ± 0.015
14,CNCc1ccc(-c2cc(-c3nc(-c4ccc(S(=O)(=O)C(C)C)cc4)cnc3N)on2)cc1,0.47 ± 0.026
15,CN(C)Cc1cccc(N=C(c2ccccc2)c2c(O)[nH]c3cc(C(=O)N(C)C)ccc23)c1,0.79 ± 0.044
16,CS(=O)(=O)N1CCN(Cc2cc3nc(-c4cccc5[nH]ncc45)nc(N4CCOCC4)c3s2)CC1 [Pictilisib (GDC-0941)],0.547 ± 0.11
17,O=C(NC[C@H](O)CO)c1ccncc1Nc1ccc(I)cc1F,0.803 ± 0.076
18,N#C/C(=C\c1ccc(O)c(O)c1)C(=O)NCc1ccccc1 [AG-490 (Tyrphostin B42)],0.55 ± 0.12
19,COc1cccc2cc(-c3nc([C@H]4CC[C@H](C(=O)O)CC4)n4ncnc(N)c34)[nH]c12,0.7 ± 0.07

row,Compound,relative cell viability
1,CO[C@H]1CC[C@H](N2C(=O)CNc3ncc(-c4ccc(C(C)(C)O)nc4)nc32)CC1,0.733 ± 0.091
2,COc1cc(Nc2c(C#N)cnc3cc(OCCCN4CCN(C)CC4)c(OC)cc23)c(Cl)cc1Cl [Bosutinib (SKI-606)],0.867 ± 0.035
3,CC(C)CC(NC(=O)C(Cc1ccccc1)NC(=O)C(CCC(N)=O)NC(=O)C(Cc1ccc(O)cc1)NC(=O)C(C)NC(=O)CNC(=O)C(CCCCN)NC(=O)C(Cc1c[nH]c2ccccc12)NC(=O)C(NC(=O)C(Cc1c[nH]c2ccccc12)NC(=O)C(CCCCN)NC(=O)CNC(=O)C(CC(N)=O)NC(=O)C(CCC(=O)O)NC(=O)C(Cc1c[nH]c2ccccc12)NC(=O)C(NC(=O)C(Cc1c[nH]c2ccccc12)NC(=O)C(CO)NC(=O)CNC(=O)C1CCCN1C(=O)C(Cc1c[nH]c2ccccc12)NC(=O)C(CCC(N)=O)NC(=O)C(Cc1ccccc1)NC(=O)CNC(=O)C(N)Cc1c[nH]cn1)C(C)O)C(C)O)C(=O)NC(CCCCN)C(=O)NCC(=O)NCC(=O)NCC(=O)NCC(=O)NC(CO)C(=O)NC(CCCNC(=N)N)C(=O)NC(CCCNC(=N)N)C(=O)NC(CCCNC(=N)N)C(=O)NC(CCCNC(=N)N)C(=O)NC(CCCNC(=N)N)C(=O)NC(CCCNC(=N)N)C(=O)NC(CCCNC(=N)N)C(=O)NC(CCCNC(=N)N)C(=O)NC(CCCNC(=N)N)C(=O)O (stereo not drawn),0.7133 ± 0.0058
4,CO[C@@H](C(=O)N1Cc2[nH]nc(NC(=O)c3ccc(N4CCN(C)CC4)cc3)c2C1)c1ccccc1,0.507 ± 0.1
5,C[C@@]1(C(=O)Nc2ccc(F)nc2)CCCN1c1nc(Nc2cc(C3CC3)n[nH]2)c2cccn2n1,0.483 ± 0.05
6,CN1CCC(COc2cnc(-c3cccc(Cn4nc(-c5cccc(C#N)c5)ccc4=O)c3)nc2)CC1,0.633 ± 0.067
7,CC(C)(C)c1nc(-c2cccc(NS(=O)(=O)c3c(F)cccc3F)c2F)c(-c2ccnc(N)n2)s1,0.577 ± 0.11
8,CN1CCCN(C(=O)c2cccc(-c3ccc(/C=C4/C(=O)Nc5ccc(Cl)cc54)o3)c2)CC1,0.743 ± 0.061
9,N#CC1(c2ccc(NC(=O)c3cccnc3NCc3ccncc3)cc2)CCCC1 [Apatinib],0.643 ± 0.046
10,O=c1cc(-c2cccc3c2Sc2ccccc2S3)oc(N2CCOCC2)c1,0.57 ± 0.21
11,CN1CCN(c2nc(C3=C(c4c[nH]c5ccccc45)C(=O)NC3=O)c3ccccc3n2)CC1 [Sotrastaurin],0.903 ± 0.042
12,Nc1cccc(-c2cc3c(Oc4cccc(O)c4)ncnc3[nH]2)c1,0.483 ± 0.046
13,CO[C@H]1C[C@@H]2CC[C@@H](C)[C@@](O)(O2)C(=O)C(=O)N2CCCC[C@H]2C(=O)O[C@H]([C@H](C)C[C@@H]2CC[C@H](n3cnnn3)[C@H](OC)C2)CC(=O)[C@H](C)/C=C(\C)[C@@H](O)[C@@H](OC)C(=O)[C@H](C)C[C@H](C)/C=C/C=C/C=C/1C [Zotarolimus(ABT-578)],0.607 ± 0.16
14,O=C(NOCC1CC1)c1ccc(F)c(F)c1Nc1ccc(I)cc1Cl,0.693 ± 0.2
15,C[C@]1(O)C[C@@H](c2nc(-c3ccc4ccc(-c5ccccc5)nc4c3)c3c(N)nccn32)C1 [Linsitinib (OSI-906)],0.587 ± 0.029
16,CS(=O)(=O)c1ccc(-c2cnc(N)c(C(=O)Nc3ccccc3)n2)cc1,0.713 ± 0.05
17,CS(=O)(=O)CCNCc1ccc(-c2ccc3ncnc(Nc4ccc(OCc5cccc(F)c5)c(Cl)c4)c3c2)o1,0.673 ± 0.032
18,COc1ccc(CNC(=O)Nc2ncc([N+](=O)[O-])s2)cc1,0.45 ± 0.03
19,Cc1cc(Nc2ncc(Cl)c(Nc3ccccc3S(=O)(=O)C(C)C)n2)c(OC(C)C)cc1C1CCNCC1 [Ceritinib (LDK378)],0.513 ± 0.057
